This passage reports growth results from PubChem BioAssay (NCI).

Molecules are shown by their SMILES. About 83,000 compounds went through this panel and 20% of them were active in at least one assay; those are over-represented in the sample as a whole.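 Single-dose data. Exposure time 48 hours. Values below 10 considered active.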 Unmarked numbers belong to inactive results. Calls of active or inactive are those of the source.

The test system of this assay is EKVX NSCLC. Nature of the assay: NCI-60 one-dose screen, 48 h (100 = growth as untreated, 0 = no growth, -100 = all killed). As to conditions: 10 µM unless noted. As for the experimental part: Growth inhibition of the EKVX human Non-Small Cell Lung tumor cell line is measured as a screen for anti-cancer activity. Cells are grown in 96 well plates and exposed to the test compound for 48 hours. Compounds are tested at a single concentration, which is 10^-5 M for most compounds. The reported endpoint is percent growth (GI% or GIPRCNT), where numbers from 0 - 100% represent growth inhibition, and numbers from -100% - 0 represent cell death. For example, a value of 40 represents 60% growth inhibition. A value of 0 means no net growth occurred over the course of the experiment. A value of -40 indicates 40% of cells at the beginning of the experiment died by the end of the experiment. A value of -100 means all cells are dead at the end of the experiment.
NCI-60 Human Tumor Cell Lines Screen was performed using the standard one-dose NCI protocol, which is described in more detail at https://dtp.cancer.gov/discovery_development/nci-60/default.htm.
Compounds with GIPRCNT values below 10 were considered active. Activity score was based on GIPRCNT using the following formula: […]
Score is 0 for GIPRCNT values of 100 or above, 50 for GIPRCNT values of 0, and 100 for GIPRCNT values of -100.
As to `CC[C@@H](C(=O)[C@@H](C)[C@@H](O)[C@H](C)[C@@H]1O[C@@H]([C@@H](CC)C(=O)O)CC[C@@H]1C)[C@H]1OC2(C=C[C@@H](O)[C@]3(CC[C@@](C)([C@H]4CC[C@](O)(CC)[C@H](C)O4)O3)O2)[C@H](C)C[C@@H]1C` (stereo not given in full), the growth is 34.3%.

For the compound `COc1ccc(C(=O)/C=C/c2cccnc2Nc2cc(OC)c(OC)c(OC)c2)cc1`, the growth was 61.9%.

Regarding `COc1cccc(-c2nc3sccn3c2-c2ccnc(NCCCNS(=O)(=O)c3cccc(F)c3)c2)c1`, the growth is 31%.

With `CC(=O)c1cc2c(N)c(C(=O)Nc3cccc(F)c3C)sc2nc1C`, the growth was 95.7%.

Regarding `COc1ccc(CN2c3ccccc3Oc3ccccc32)cc1O`, the growth was 35%.

In the case of `CCNC(=O)Oc1ccc(/C(=C(\C)c2ccc(Cl)cc2)c2ccc(OCCN3CCCCC3)cc2)cc1`, the growth is 57.4%.

For `CCOC(=O)c1c(C)oc2ncnc(N3CCN(C(=O)COc4ccc(SC)cc4)CC3)c12`, the growth is 88.1%.

`COc1ccc2nc(NC(=O)CSc3nnc4n3S(=O)(=O)c3ccccc3N4c3ccccc3)sc2c1`: the growth is 94.4%.

Take `Clc1ccc2c(NCCCNc3nc(-n4ccnc4)nc4ccccc34)ccnc2c1`: the growth is 70.3%.

With `CON1C(=O)CC[C@]2(C)[C@H]3CC[C@@H]4C([C@@]5(C)CCC(=O)O5)CC[C@@]4(C)[C@]3(C)CC[C@H]2C1(C)C` (stereo not given in full), the growth is 93.3%.

In the case of `O=C(/C=C/c1cccc(Cl)c1)c1ccc(O)c(CN2CCN(c3cc4c(cc3F)c(=O)c(C(=O)O)cn4C3CC3)CC2)c1`, the growth is 55.7%.

On to `O=S(=O)(Nc1ccc(NS(=O)(=O)c2ccccc2)c(Cl)c1)c1ccccc1`, for which the growth is 106%.

Consider `Cc1nc(/N=C(\N)NC(=O)Nc2cccc([N+](=O)[O-])c2)sc1C`, for which the growth is 77.3%.

As for `O=C1NC(=S)N[C@H]1CC(=O)n1cnc2ccccc21`, the growth is 90.5%.

Take `COc1ccc(/C=C/C(=O)c2cc(O)ccc2O)cc1`: the growth was 93%.

For the compound `CCN(CC)S(=O)(=O)c1ccc(OC)c(NC(=O)c2[nH]c(C)c3c2CCCCC3=O)c1`, the growth was 43.5%.

Regarding `Oc1cccc2ccc(N/N=C/c3cc(CN4CCOCC4)c(O)c4ncccc34)nc12`, the growth was 23.4%.

On to `COc1ccc2c(c1)O/C(=C\c1cccc(OCC(=O)Nc3nc4c(s3)CCCC4)c1)C2=O`, for which the growth is 90.2%.

Regarding `CCN1CCC2(CC1)NC(=O)c1c(c3ccc(Cl)c(Cl)c3n1C)C2C#N` (stereo not given), the growth was 68.8%.

With `Nc1n[nH]c2ccc([C@@H]3Nc4cc5c(cc4[C@H]4C6CCC(C6)[C@@H]34)C(=O)NC5)cc12` (stereo not given in full), the growth is 48.9%.

As to `COc1ccc(-c2nc3ccc(-c4nc5ccc(N6CCN(c7ccc(F)cc7)CC6)cc5[nH]4)cc3[nH]2)cc1OC`, the growth is 99.6%.

For `NC(=O)c1cc(Cl)ccc1NC(=O)/C=C/c1ccccc1`, the growth was 41%.

Regarding `Nc1n[nH]c2ccc([C@@H]3Nc4ccc5cn[nH]c5c4[C@H]4C5CCC(C5)[C@@H]34)cc12` (stereo not given in full), the growth was 48.7%.

In the case of `CCN1CCN(c2nc(NCCCNc3ccnc4cc(Cl)ccc34)c3ccccc3n2)CC1`, the growth was 63.1%.

In the case of `C=C1C(=O)O[C@H]2[C@H]1CC/C(COC(=O)c1cc3cc(OC)ccc3[nH]1)=C\CC[C@@]1(C)O[C@@H]21`, the growth was -86.2% (active).

Take `C=C1C(=O)O[C@H]2[C@H]1CC/C(C=Nc1ccc(C(F)(F)F)cc1N)=C\CC[C@@]1(C)O[C@@H]21`: the growth was 31.2%.

As to `COc1ccccc1Nc1nc(-c2cc3cccc(C(F)(F)F)c3oc2=O)cs1`, the growth was 36.1%.

Regarding `COC(=O)c1ccc2oc(NC(=O)c3ccc(Nc4ccc([N+](=O)[O-])cc4C)c([N+](=O)[O-])c3)nc2c1`, the growth was 79.9%.

For `O=C(O)c1ccc(NC(=O)c2ccc(-c3cccc([N+](=O)[O-])c3)o2)cc1`, the growth was 93.6%.

With `CCOC(=O)c1c(C(=O)OCC)c2cc(-c3ccn4c(C(=O)c5ccccc5)c(C(=O)OCC)c(C(=O)OCC)c4c3)ccn2c1C(=O)c1ccccc1`, the growth was 90.4%.

Take `COc1cccc(-c2nn(C(C)(C)C)cc2-c2ccnc(NCCCNS(=O)(=O)c3ccc(C)cc3)c2)c1`: the growth is 100%.

As to `CCc1nc(N)nc(N)c1C#CC(C)c1ccc(-c2ccncc2)cc1Cl` (stereo not given), the growth was 25%.

As to `CCOC(=O)n1cc(-c2nonc2-c2cn(C)c3ncccc23)c2ccccc21`, the growth is 61.2%.

As to `Cc1cc(N2CCCCCC2)nc(NC2CCCC(Nc3ccnc4cc(Cl)ccc34)C2)n1` (stereo not given), the growth is -27.5% (active).

Turning to `Cc1cc(C)nc(SC2=C(Nc3cccc(Cl)c3C)C(=O)N(Cc3ccccc3)C2=O)n1`, the growth was 47.2% [30 µM].

For `C=C(C)[C@@H]1CC[C@]2(C(=O)OC)CC[C@]3(C)[C@H](CC[C@@H]4[C@@]5(C)C/C(=C/c6cccc(I)c6)C(=O)C(C)(C)[C@@H]5CC[C@]43C)[C@@H]12`, the growth was 94.6%.

In the case of `COc1ccc(CCNc2nc3c(c(=O)n(Cc4ccc(Br)cc4)c(=O)n3C)n2C)cc1OC`, the growth is 83.7%.

Turning to `COc1ccc(/C=C2\Oc3cc(OCCCCN4CCCC4)ccc3C2=O)cc1`, the growth was 91.5%.

`C#CCOc1ccc2ncnc(Nc3cccc(CNC(=O)CCl)c3)c2c1`: the growth was 58.7% [8.25 µM].

For `O=C(N(c1ccccc1)c1ccccc1)n1ccc2nc(Cl)nc(Cl)c21`, the growth was 63.3%.
